Several values for one entry are separate records, joined by “and”; a condition that tells them apart may be missing. Identical values can stand only once. In all, about 5,500 compounds went through this assay and about 2,000 (36%) were called active. Inconclusive results (about 18%) are left out. Rule as the data show it: active = normalized growth mostly below about 0.91 (no sharp cut-off); inconclusive = no clear call, values can overlap the other calls; inactive = mostly above about 0.92. The list shows a part of the results.
Assay: chemical genetic growth profiling, strain panel (AID 1159580);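 also: tested at 20 µM; growth read once vehicle control cultures reached saturation at 30 °C; 1 = growth at the plate median or of vehicle wells; lower values mean less growth of the strain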
Conditions: growth OD

Measured: normalized growth

CC(CN(C)C)CN1c2ccccc2CCc2ccccc21 (stereo not given)
inactive: S. cerevisiae deletion strains, locus YJR066W, strain TOR1, hits give low values 0.94 | S. cerevisiae deletion strains, locus YKL009W, strain mrt4, hits give low values 1 | S. cerevisiae deletion strains, locus YKL068W, hits give low values 1.01 | S. cerevisiae deletion strains, locus YKL085W, strain MDH1 (second series), hits give low values 1.02 | S. cerevisiae deletion strains, locus YKL085W, strain MDH1, hits give low values 1.02 | S. cerevisiae deletion strains, locus YKL160W, strain elf1, hits give low values 0.978 | S. cerevisiae deletion strains, locus YKL190W, strain CNB1, hits give low values 1.02 | S. cerevisiae deletion strains, locus YKR001C, strain vps1, hits give low values 1.02 | S. cerevisiae deletion strains, locus YKR026C, strain gcn3, hits give low values 0.991 | S. cerevisiae deletion strains, locus YKR091W, strain srl3, hits give low values 0.977 | S. cerevisiae deletion strains, locus YLL001W, strain dnm1, hits give low values 0.989 | S. cerevisiae deletion strains, locus YLL026W, hits give low values 0.979 | S. cerevisiae deletion strains, locus YLL041C, strain sdh2, hits give low values 0.965 | S. cerevisiae deletion strains, locus YLR027C, strain aat2, hits give low values 0.974 | S. cerevisiae deletion strains, locus YLR039C, strain RIC1, hits give low values 1.13 | S. cerevisiae deletion strains, locus YLR058C, strain SHM2, hits give low values 1.01 | S. cerevisiae deletion strains, locus YLR102C, strain apc9, hits give low values 1.02 | S. cerevisiae deletion strains, locus YLR113W, strain HOG1, hits give low values 0.994 | S. cerevisiae deletion strains, locus YLR221C, strain rsa3, hits give low values 0.982 | S. cerevisiae deletion strains, locus YLR258W, strain gsy2, hits give low values 0.984 | S. cerevisiae deletion strains, locus YLR262C, strain YPT6 (second series), hits give low values 1.01 | S. cerevisiae deletion strains, locus YLR262C, strain YPT6, hits give low values 1.12 | S. cerevisiae deletion strains, locus YLR268W, strain sec22, hits give low values 1.02 | S. cerevisiae deletion strains, locus YLR320W, strain mms22, hits give low values 0.947 | S. cerevisiae deletion strains, locus YLR330W, strain CHS5, hits give low values 1.01 | S. cerevisiae deletion strains, locus YLR342W, strain FKS1 (second series), hits give low values 1.04 | S. cerevisiae deletion strains, locus YLR342W, strain FKS1, hits give low values 0.976 | S. cerevisiae deletion strains, locus YLR357W, strain rsc2, hits give low values 0.967 | S. cerevisiae deletion strains, locus YLR370C, strain arc18, hits give low values 0.977 | S. cerevisiae deletion strains, locus YLR371W, strain rom2, hits give low values 1.01 | S. cerevisiae deletion strains, locus YLR384C, strain iki3, hits give low values 0.979 | S. cerevisiae deletion strains, locus YLR418C, strain cdc73, hits give low values 1.02 | S. cerevisiae deletion strains, locus YML016C, strain PPZ1, hits give low values 1.01 | S. cerevisiae deletion strains, locus YML032C, strain rad52, hits give low values 1.01 | S. cerevisiae deletion strains, locus YML120C, strain ndi1, hits give low values 0.971 | S. cerevisiae deletion strains, locus YML124C, strain tub3, hits give low values 1.02 | S. cerevisiae deletion strains, locus YMR058W, strain fet3, hits give low values 0.971 | S. cerevisiae deletion strains, locus YMR078C, strain ctf18, hits give low values 1.01 | S. cerevisiae deletion strains, locus YMR125W, strain sto1, hits give low values 0.973 | S. cerevisiae deletion strains, locus YMR129W, hits give low values 0.981 | S. cerevisiae deletion strains, locus YMR205C, strain PFK2, hits give low values 0.97 | S. cerevisiae deletion strains, locus YMR223W, strain ubp8, hits give low values 1.02 | S. cerevisiae deletion strains, locus YMR231W, strain pep5, hits give low values 0.984 | S. cerevisiae deletion strains, locus YMR263W, strain SAP30, hits give low values 1 | S. cerevisiae deletion strains, locus YMR307W, strain GAS1, hits give low values 1.05 and 1 | S. cerevisiae deletion strains, locus YNL067W, strain RPL9B, hits give low values 1.01 | S. cerevisiae deletion strains, locus YNL071W, strain lat1, hits give low values 0.963 | S. cerevisiae deletion strains, locus YNL128W, strain TEP1, hits give low values 1.03 and 1.02 | S. cerevisiae deletion strains, locus YNL175C, strain NOP13, hits give low values 1.01 | S. cerevisiae deletion strains, locus YNL183C, strain NPR1, hits give low values 0.936 | S. cerevisiae deletion strains, locus YNL197C, strain WHI3, hits give low values 1.02 | S. cerevisiae deletion strains, locus YNL209W, strain ssb2, hits give low values 0.98 | S. cerevisiae deletion strains, locus YNL224C, strain SQS1, hits give low values 1.01 | S. cerevisiae deletion strains, locus YNL233W, strain BNI4, hits give low values 0.998 | S. cerevisiae deletion strains, locus YNL248C, strain rpa49, hits give low values 0.988 | S. cerevisiae deletion strains, locus YNL250W, strain rad50, hits give low values 1.03 | S. cerevisiae deletion strains, locus YNL271C, strain bni1, hits give low values 1.02 | S. cerevisiae deletion strains, locus YNL298W, strain CLA4, hits give low values 1.02 | S. cerevisiae deletion strains, locus YNL307C, strain MCK1, hits give low values 1.03 | S. cerevisiae deletion strains, locus YNL322C, strain KRE1 (second series), hits give low values 0.966 | S. cerevisiae deletion strains, locus YNL322C, strain KRE1, hits give low values 1.01 | S. cerevisiae deletion strains, locus YNR049C, strain mso1, hits give low values 0.977 | S. cerevisiae deletion strains, locus YNR052C, strain pop2, hits give low values 1.02 | S. cerevisiae deletion strains, locus YOL006C, strain TOP1, hits give low values 0.976 | S. cerevisiae deletion strains, locus YOL012C, strain htz1 1.63 | S. cerevisiae deletion strains, locus YOL147C, strain pex11, hits give low values 1.02 | S. cerevisiae deletion strains, locus YOR001W, strain rrp6, hits give low values 0.979 | S. cerevisiae deletion strains, locus YOR061W, strain CKA2, hits give low values 1.01 | S. cerevisiae deletion strains, locus YOR069W, strain VPS5, hits give low values 1.01 | S. cerevisiae deletion strains, locus YOR070C, strain gyp1, hits give low values 1.01 | S. cerevisiae deletion strains, locus YOR080W, strain dia2, hits give low values 0.971 | S. cerevisiae deletion strains, locus YOR083W, strain WHI5 (second series), hits give low values 1.05 | S. cerevisiae deletion strains, locus YOR083W, strain WHI5, hits give low values 0.976 | S. cerevisiae deletion strains, locus YOR106W, strain vam3, hits give low values 0.939 | S. cerevisiae deletion strains, locus YOR136W, strain idh2, hits give low values 1.02 | S. cerevisiae deletion strains, locus YOR144C, strain elg1, hits give low values 1.02 | S. cerevisiae deletion strains, locus YOR184W, strain ser1, hits give low values 1.04 | S. cerevisiae deletion strains, locus YOR231W, strain MKK1, hits give low values 0.983 | S. cerevisiae deletion strains, locus YOR265W, strain rbl2, hits give low values 0.97 | S. cerevisiae deletion strains, locus YOR270C, strain vph1, hits give low values 0.897 | S. cerevisiae deletion strains, locus YOR290C, strain snf2, hits give low values 0.927 | S. cerevisiae deletion strains, locus YOR316C, strain cot1, hits give low values 1.02 | S. cerevisiae deletion strains, locus YPL051W, strain arl3, hits give low values 0.972 | S. cerevisiae deletion strains, locus YPL055C, strain LGE1, hits give low values 1.01 | S. cerevisiae deletion strains, locus YPL078C, strain atp4, hits give low values 0.961 | S. cerevisiae deletion strains, locus YPL106C, strain sse1, hits give low values 0.956 | S. cerevisiae deletion strains, locus YPL240C, strain hsp82, hits give low values 0.978 | S. cerevisiae deletion strains, locus YPL241C, strain CIN2, hits give low values 1.01 and 1 | S. cerevisiae deletion strains, locus YPL256C, strain CLN2, hits give low values 0.981 | S. cerevisiae deletion strains, locus YPR119W, strain clb2, hits give low values 1.02 | S. cerevisiae deletion strains, locus YPR141C, strain kar3, hits give low values 1.01 | S. cerevisiae deletion strains, locus YPR163C, strain tif3, hits give low values 1.02 | S. cerevisiae deletion strains, locus YPR167C, strain met16, hits give low values 1.02 | S. cerevisiae deletion strains, strain wtn01, hits give low values 1.02 | S. cerevisiae strains, strain wild type, hits give low values 1
